This note sets out measurements from the supplement of paper PMC13380429.

The subject of assay [1] is Vero E6 infected with SARS-CoV-2. The assay is described as follows: morphology score (similarity to uninfected cells); higher = more like uninfected cells. To be noted: 24 h.
The test system is the same in assay [2]. Description: SARS-CoV-2 infection rate relative to infected DMSO; higher = more infection, active = 60 or less. Particulars: 24 h.

The structures appear in SMILES notation.

With `COCC(=O)Nc1c(I)c(C(=O)NCC(O)CO)c(I)c(C(=O)N(C)CC(O)CO)c1I` (configuration not stated) [iopromide] (10 µM), the morphology score in assay [1] is -0.11. The SARS-CoV-2 infection rate in assay [2] was 106% (inactive).
Consider `CCN(CCNC(=O)Nc1ccccc1Br)c1cccc(C)c1` (10 µM), for which the morphology score in assay [1] was -0.0408. Also, the SARS-CoV-2 infection rate in assay [2] is 112% (inactive).
The like results for `Clc1ccc(N2CCN(Cc3c[nH]c4ncccc34)CC2)cc1` (10 µM) were, in that order, -0.0196 and 108% (inactive).
The like results for `CCCN(CCC)C(=O)Cc1c(-c2ccc(Cl)cc2)nc2ccc(Cl)cn12` [alpidem] (10 µM) were, in that order, 0.0705 and 99.5% (inactive).
The like results for `CCCCCCCCCCC(=O)O[C@H]1CC[C@H]2[C@@H]3CCC4=CC(=O)CC[C@]4(C)[C@H]3CC[C@]12C` [Testosterone (undecanoate)] (10 µM) were, in that order, 0.107 and 98.5% (inactive).
Consider `Cc1cc(NC(=O)Nc2ccc(N(C)C)cc2)c2cc(F)cc(F)c2n1` (10 µM), for which the morphology score in assay [1] stood at 0.204. In addition, the SARS-CoV-2 infection rate in assay [2] was 99% (inactive).
`O=NN(CCCl)C(=O)NC1CCCCC1` [lomustine] (10 µM) registered a morphology score in assay [1] of -0.0183. Moreover, in assay [2], the SARS-CoV-2 infection rate is 108% (inactive).
The like results for `O=C(NCCN1CCCCC1)c1ccc(I)cc1` [N-[2-(piperidinylamino)ethyl]-4-iodobenzamide] (10 µM) were, in that order, 0.317 and 91.5% (inactive).
Molecule `OC[C@H]1O[C@@H](O[C@@H]2[C@@H](CO)OC(O)(CO)[C@H]2O)[C@H](O)[C@@H](O)[C@H]1O` (mixture of isomers) [lactulose] (10 µM) registered a morphology score in assay [1] of -0.0368. Moreover, the SARS-CoV-2 infection rate in assay [2] is 97.5% (inactive).
`CNC(=O)c1ccccc1Sc1ccc2c(/C=C/c3ccccn3)n[nH]c2c1` [axitinib] (10 µM) gave a morphology score in assay [1] of 0.563. In addition, the SARS-CoV-2 infection rate in assay [2] is 80.5% (inactive).
The matching figures for `CC(C)C(=O)OC[C@H]1O[C@@H](n2ccc(N)nc2=O)[C@](C)(F)[C@@H]1OC(=O)C(C)C` [mericitabine] (10 µM): 0.0222 and 102% (inactive).
The matching figures for `COc1ccc([C@]2(C#N)CC[C@@H](C(=O)O)CC2)cc1OC1CCCC1` [cilomilast] (10 µM): 0.246 and 104% (inactive).
The matching figures for `Nc1ccc2ncnc(NCCc3ccc(Oc4ccccc4)cc3)c2c1` (10 µM): -0.17 and 102% (inactive).
In assay [1], `O=S(=O)(O)Oc1ccc(C(c2ccc(OS(=O)(=O)O)cc2)c2ccccn2)cc1` [sodium-picosulfate] (10 µM) showed a morphology score of 0.154. The SARS-CoV-2 infection rate in assay [2] is 101% (inactive).
Consider `CCOC(=O)C1=C[C@@H](OC(CC)CC)[C@H](NC(C)=O)[C@@H](N)C1` [oseltamivir-phosphate] (10 µM), for which the morphology score in assay [1] stood at 0.239. Moreover, in assay [2], the SARS-CoV-2 infection rate is 85.5% (inactive).
The matching figures for `CC(C)SC(=N)N` [S-isopropylisothiourea] (10 µM): 0.0211 and 105% (inactive).
The like results for `CCOC(=O)[C@H](C)C[C@@H](Cc1ccc(-c2ccccc2)cc1)NC(=O)CCC(=O)O` [sacubitril] (10 µM) were, in that order, 0.156 and 102% (inactive).
The matching figures for `N[C@@H](C(=O)O)c1nn[nH]n1` (racemic) [tetrazol-5-yl-glycine-(RS)] (10 µM): 0.03 and 98% (inactive).
The molecule `O=C(O)c1c(Sc2ccccc2)c2cc(Cl)ccc2n1Cc1ccc(Cl)cc1` (10 µM) came in with a morphology score in assay [1] of 0.149. Besides, the SARS-CoV-2 infection rate in assay [2] was 102% (inactive).
Turning to `CN(C)CCCSc1ccccc1NC(=O)/C=C/c1ccccc1` [cinanserin] (10 µM), the morphology score in assay [1] turned out to be 0.164. For the same molecule, the SARS-CoV-2 infection rate in assay [2] was 92% (inactive).
The matching figures for `O=C(OC(C(F)(F)F)C(F)(F)F)N1CCC(C(O)(c2ccc3c(c2)OCO3)c2ccc3c(c2)OCO3)CC1` (10 µM): 0.159 and 93.5% (inactive).
The like results for `O=C1N[C@@H]2[C@@H](O)[C@@H](O)[C@H](O)[C@@H](CO)N2C1=O` [kifunensine] (10 µM) were, in that order, 0.19 and 94% (inactive).
The like results for `CO/N=C(\C(=O)N[C@@H]1C(=O)N2C(C(=O)O)=C(CSC(=O)c3ccco3)CS[C@H]12)c1csc(N)n1` (10 µM) were, in that order, 0.156 and 104% (inactive).
`N=C(N)c1ccc(-c2ccc(-c3ccc(C(=N)N)cc3)o2)cc1` [furamidine] (10 µM) displayed a morphology score in assay [1] of -0.436. The SARS-CoV-2 infection rate in assay [2] was 98% (inactive).
The matching figures for `N#Cc1c(N)nc(SCC(N)=O)c(C#N)c1-c1ccc(OCC2CC2)cc1` (10 µM): -0.0282 and 108% (inactive).
Take `CNC(=O)c1cccc2cc(Oc3ccnc4cc(OCC5(N)CC5)c(OC)cc34)ccc12` [lucitanib] (10 µM): in assay [1], the morphology score was 0.0362. Further, the SARS-CoV-2 infection rate in assay [2] was 104% (inactive).
The matching figures for `CN1CCN(c2ccc3[nH]c(-c4ccc5[nH]c(-c6ccc(O)cc6)nc5c4)nc3c2)CC1` [pibenzimol] (10 µM): 0.0018 and 110% (inactive).
The like results for `C[C@H]1[C@H](OC(=O)CCC(=O)O)O[C@@H]2O[C@@]3(C)CC[C@H]4[C@H](C)CC[C@@H]1[C@@]24OO3` [artesunate] (0.833333 µM) were, in that order, 0.157 and 97% (inactive).
With `CO[C@@H]1[C@@H](O[C@@H]2O[C@H](C)[C@@H](O[C@H]3C[C@@](C)(O)[C@@H](OC(=O)CC(C)C)[C@H](C)O3)[C@H](N(C)C)[C@H]2O)[C@@H](CC=O)C[C@@H](C)[C@@H](O)/C=C/C=C/C[C@@H](C)OC(=O)C[C@H]1OC(C)=O` [josamycin] (10 µM), the morphology score in assay [1] was -0.0313. Further, in assay [2], the SARS-CoV-2 infection rate was 113% (inactive).
The like results for `O=P(O)(O)CN(CCN(CP(=O)(O)O)CP(=O)(O)O)CP(=O)(O)O` (10 µM) were, in that order, 0.137 and 104% (inactive).
The matching figures for `C[C@H]1CC[C@H](n2c3cnccc3c3cnc(Nc4ccc5c(n4)CCN(C(=O)CO)C5)nc32)CC1` (10 µM): 0.0031 and 110% (inactive).
